Source: PubChem
An excerpt weighted towards active compounds, which were near 1.1% of everything screened.
RXFP1 ag: agonists of human relaxin receptor RXFP1 | Q9HBX9 | HEK293T-RXFP1 cAMP TR-FRET, 30 min; response scale: percent of porcine relaxin response, buffer zero | Potency, µM (series often up to 57.5 µM), without a hit: top-dose activation, actives largely listed as activators | hit rate 0.3% among 370,000 | AID 2676; also: potency is read from the fitted curve at half-maximal effect; % is scaled to controls: 0 for no effect and ±100 for the full control effect; nearly all actives have a fitted effect of over 60% in size
Target sequence (Q9HBX9 whole entry, looked up): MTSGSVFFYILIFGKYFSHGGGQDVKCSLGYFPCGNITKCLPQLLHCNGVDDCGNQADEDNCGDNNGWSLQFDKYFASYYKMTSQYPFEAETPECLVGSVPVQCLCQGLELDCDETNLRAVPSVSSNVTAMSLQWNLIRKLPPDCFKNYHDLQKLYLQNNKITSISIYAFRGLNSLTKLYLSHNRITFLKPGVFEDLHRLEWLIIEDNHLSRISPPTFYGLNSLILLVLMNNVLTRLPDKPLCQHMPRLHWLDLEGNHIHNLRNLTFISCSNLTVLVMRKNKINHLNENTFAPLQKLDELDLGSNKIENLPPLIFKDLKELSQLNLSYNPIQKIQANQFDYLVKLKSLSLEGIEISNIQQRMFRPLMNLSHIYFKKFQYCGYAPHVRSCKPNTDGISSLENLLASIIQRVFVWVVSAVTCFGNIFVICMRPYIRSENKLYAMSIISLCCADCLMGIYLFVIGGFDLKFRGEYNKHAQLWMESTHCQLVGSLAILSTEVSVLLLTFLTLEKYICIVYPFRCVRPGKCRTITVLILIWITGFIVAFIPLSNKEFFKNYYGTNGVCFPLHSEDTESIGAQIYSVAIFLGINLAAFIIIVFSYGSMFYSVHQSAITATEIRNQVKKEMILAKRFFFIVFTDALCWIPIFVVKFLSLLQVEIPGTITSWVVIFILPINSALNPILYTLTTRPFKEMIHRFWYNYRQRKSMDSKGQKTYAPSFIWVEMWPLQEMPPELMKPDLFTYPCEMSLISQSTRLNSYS
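HEK293T cells stably expressing RXFP1 were pretreated with the PDE4 inhibitor Ro 20174, exposed to compounds for 30 min at 37C, lysed, and cAMP was read by TR-FRET. Data normalized to buffer (basal) and 29 nM porcine relaxin (100%).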
gsp antag: antagonizes gsp, the McCune-Albright syndrome mutation; Potency, µM (top dose mostly 76.9 µM), inactives show at the highest dose activity change, negative = inhibition, actives largely listed as inhibitors; gsp-mutant cells, cAMP HTRF, 30 min; AID 624288; hit rate 0.4% among 340,000; calls by dose curve; cell line not stated here;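 also: intracellular cAMP measured with PDE inhibitor Ro 20-1724 present during compound exposure; potency is read from the fitted curve at half-maximal effect; % is scaled to controls: 0 for no effect and ±100 for the full control effect; nearly all actives have a fitted effect of over 65% in size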
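Cells in G418 medium, seeded 16-24 h, 37C; buffer exchange to DPBS + 1 mM CaCl2, 0.5 mM MgCl2, 0.05% BSA; cpds in DMSO + […] (300 uM stock), 30 min 37C; HTRF cAMP detection.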
gsp agonist: activates gsp, the McCune-Albright syndrome mutation | gsp mutant cells, cAMP HTRF, 30 min | Potency, µM (doses to about 76.9 µM), for inactives: at the highest dose activation (cAMP increase), usual class: activators | hit rate 0.13% among 340,000 | AID 624287; active = well fitted activation curve with a large enough effect; inconclusive = small, poorly fitted or top-dose-only effect, or another doubt; inactive = no such curve, though single readings can be large or run the other way; cell line not stated here;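 also: phosphodiesterase inhibitor Ro 20-1724 added with compounds to block cAMP breakdown; potency is read from the fitted curve at half-maximal effect; nearly all actives have a fitted effect of over 60% in size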
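Cells stably selected in G418 were plated at 2000/well, grown 16-24 hr, then given compounds in DMSO with the PDE inhibitor […] (300 uM solution added) for 30 min at 37C; cAMP was read by HTRF.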
Tb PFK inh: inhibitors of T. brucei phosphofructokinase. T. brucei PFK, ADP-Glo luminescence. Potency, µM (doses to about 57.5 µM), for the others: at the highest dose activity, negative = inhibition, usual class: inhibitors. hit rate 0.17% among 330,000;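 also: potency is read from the fitted curve at half-maximal effect; 0% = uninhibited 1x PFK enzyme wells and -100% = no-enzyme wells; nearly all actives have a fitted effect of over 60% in size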
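Activity is normalized to no-enzyme wells (full inhibition) and 1.25 nM enzyme wells (no inhibition). Reaction: 0.5 mM F6P, 0.1 mM ATP, 45 min RT, ADP-Glo luminescence; concentration-response curves fitted and classed by quality.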
RXFP1 antagonist: blocks the human relaxin receptor RXFP1; HEK293-RXFP1, relaxin-stimulated cAMP HTRF, 30 min; active compounds read low; activity change, negative = inhibition, % at 57.5 µM; hit rate 0.59% among 350,000; AID 1259400;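 active = activity change of -60% or lower, but not beyond a set lower limit; inconclusive = change between -60% and -40%, or beyond the set limit; inactive = change above -40%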; also: % is scaled to controls: 0 for no effect and ±100 for the full control effect
p53 reactivator: mutant p53 re-activation in reporter cells. H1299 p53-A138V BP100-luciferase reporter, luminescence, 24 h. Potency, µM (highest dose often 92.2 µM), for inactives: top-dose activity change, positive = activation, actives largely listed as activators. hit rate 0.063% among 320,000. AID 504706; also: potency is read from the fitted curve at half-maximal effect; % of control where 0% means no effect; nearly all actives have a fitted effect of over 45% in size
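H1299 (p53-null), stable ts p53-A138V + BP100-Luc; 1000 cells/well, Opti-MEM/10% FBS; cpd 4 pt, 1:5; 24 h, 37 deg C, 5% CO2; detection reagent 10 min RT; luminescence.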
Numbers without * were called inactive; ? = inconclusive; . = no result shown; ! = a repeat was not active; [ ] = another dose, or the depositor's remark. Unless noted, calls follow the shape of the dose curve; as a rule, active = well fitted curve in the direction sought with a large enough effect; inconclusive = small, poorly fitted or top-dose-only effect, or another doubt; inactive = no such curve, though single readings can be large; an effect the other way counts as inactive or inconclusive.

SMILES | RXFP1 ag | gsp antag | gsp agonist | Tb PFK inh | RXFP1 antagonist | p53 reactivator
CCN(CC)C(=O)CSc1nnc2c3ccccc3n(C)c2n1 | ? | -9% | 7.1µM* | -1% | 11 | .
c1csc(-c2nnc(NC3CCCCC3)c3ccccc23)c1 | -1% | 40µM* | -9% | -8% | -27 | 20%
COc1ccccc1N1C(=O)C(Cl)=C(N2CCCC2)C1=O | -1% | -12% | -10%[15.4 µM] | 0% | 3 | .
CCN(CC)S(=O)(=O)c1ccc(C(=O)Nc2ccc(Cc3ccncc3)cc2)cc1 | 0% | 50µM* | 35% | 3% | -20 | -4%
O=[N+]([O-])c1csc2ccccc12 | . | 1% | -39% | . | -7 | .
COc1ccc(C(=O)N2c3nc(-c4ccco4)nn3C3(CCCCC3)[C@@H]3CCCC[C@@H]32)cc1OC | 0% | . | . | . | -26 | .
N#CC(c1ccccc1)C(CC(=NO)c1ccccc1)c1ccccc1 (stereo unspecified) | . | . | -1% | . | -91* | .
Fc1ccccc1N=C1NN=C(c2ccccc2)CS1 | 1% | -10% | -9%[15.4 µM] | -1% | -17 | 6%
c1ccc2[nH]c(CSc3ncnc4c3oc3ccccc34)nc2c1 | 25µM* | 34% | 31% | -1% | -14 | 10%
Cc1ccc(NCc2nc3ccccc3n2CCOc2ccccc2)cc1 | 5% | -9% | -2% | 0% | -62*! | ?
CC1=NN(c2ccccc2)C(=O)/C1=C\C=C\c1ccccc1 | 2% | -8% | 15%[15.4 µM] | 1% | -63* | -12%
CS(=O)(=O)Nc1ccc(C2=NN(C(=O)c3ccccc3)C(c3cccs3)C2)cc1 (stereo unspecified) | 0% | ? | ? | ? | 1 | -12%
COCCNC(=O)c1cn(C)c2ccc(S(=O)(=O)N3CCCC3)cc2c1=O | 5% | 50µM* | 4% | -1% | -4 | -1%
NS(=O)(=O)c1ccc(NC(=O)c2ccc(F)cc2F)c(NC(=O)c2ccc(F)cc2F)c1 | 1% | 0% | -5%[15.4 µM] | -1% | -5 | -2%
Nc1nc(NCCCN2CCOCC2)nc(NCc2ccccc2)c1[N+](=O)[O-] | 0% | 2% | 20%[15.4 µM] | 1% | -10 | -4%
Cc1onc(-c2ccccc2Cl)c1C(=O)Oc1cc(F)cc(F)c1 | 0% | . | . | . | -15 | .
CS(=O)(=O)c1ncc(Cl)c(C(=O)N(Cc2ccc(Cl)cc2)Cc2ccco2)n1 | -1% | . | . | . | ? | .
Cc1cc(C)cc(N=c2c([N+](=O)[O-])nn(-c3ccc(Cl)cc3)n2O)c1 | 3% | 3% | 2%[15.4 µM] | 6% | -25 | 2%
CC(C)c1ccc2oc(=O)cc(CN3CCN(c4ccc(F)cc4)CC3)c2c1 | 0% | 35µM* | 4% | -1% | -19 | ?
Cc1cc(C)c(NC(=O)C2CCCN2CCOC(=O)c2cccc([N+](=O)[O-])c2)c(C)c1 (stereo unspecified) | 0% | -10% | ? | 3% | 22 | -3%
CC(C)(C)c1ccc(-c2nc3cc(N)ccc3o2)cc1 | 8% | 2% | 17% | 0% | -84* | .
O=C(CN1C(=O)c2ccccc2S1(=O)=O)NC(Nc1ccccc1F)C(Cl)(Cl)Cl (stereo unspecified) | 3% | -24% | -18% | 2% | -105* | 4%
O=C(Nc1ccc(N2CCOCC2)c(Cl)c1)c1ccc2c(c1)OCCO2 | 0% | -7% | -8% | 0% | -6 | -2%
C/C(CC(=O)Nc1ccc2c(c1)OCCO2)=N\NC(=O)COc1ccc(C)cc1 | 1% | 0% | ? | 5% | -77* | 3%
Cc1cc(C)nc(N2CCC(C(=O)N3CCN(c4cc(Cl)ccc4C)CC3)CC2)n1 | 4% | 28µM* | ? | 7% | -20 | 3%
SMILES | RXFP1 ag | gsp antag | gsp agonist | Tb PFK inh | RXFP1 antagonist | p53 reactivator
c1ccc(Cn2nnnc2C(c2ccncc2)N2CCOCC2)cc1 (stereo unspecified) | 1% | 3% | -20% | -7% | -19 | -1%
O=C(/C=C/c1ccc2c(c1)OCO2)c1ccccn1 | 0% | 2% | ? | -14% | -12 | 32µM*
COc1ccc(NC(=O)CCn2c(=S)[nH]c3ccccc3c2=O)cc1OC | 16% | 21% | ? | 1% | -74* | -6%
COc1ccc(OCC#CCn2ccnc2)cc1 | -1% | 1% | -49% | -7% | 4 | 0%
CC(C)CCNC(=O)c1ccc(Cn2c(=S)[nH]c3ccccc3c2=O)cc1 | 6% | 0% | -38% | 1% | -73* | -1%
O=C(CN1CCCCC1)NCCNc1ccc(C(F)(F)F)cc1[N+](=O)[O-] | 3% | 13% | 0% | 3% | 1 | -8%
CC(=O)c1cc(-c2ccccc2)n(CCC(=O)Nc2ccc(C)cc2C)c1C | 0% | . | . | . | -62* | .
Cc1cccc2nc(-c3cccnc3)c(Nc3ccc(C(C)C)cc3)n12 | 0% | . | . | . | -88* | .
CCn1ccnc1CN(C)C(=O)C1CCC(=O)N(CCc2cccc(F)c2)C1 (stereo unspecified) | 1% | 5% | -7% | -4% | 0 | -5%
CCC(=O)NC(c1ccc([N+](=O)[O-])cc1)c1c(O)ccc2ccccc12 (stereo unspecified) | -1% | ? | -67% | 0% | -20 | -13%
Cc1cc(C(c2nnnn2Cc2ccccc2)N2CCOCC2)c(C)n1-c1ccc2c(c1)OCO2 (stereo unspecified) | 1% | -14% | -46% | 3% | 9 | 32µM*
Nc1c(Cl)ncnc1NCC(O)CO (stereo unspecified) | 4% | 15% | 10%[15.4 µM] | 2% | 7 | -3%
c1ccc(-c2noc(-c3ccco3)n2)nc1 | 2% | 9% | 11% | -18% | -2 | 22µM*
CCOC(=O)N1CCN(C(=O)CCS(=O)(=O)c2ccc3c(c2)CC(C)N3C(=O)CC)CC1 (stereo unspecified) | 2% | ? | 9% | -6% | -92* | -4%
COC(=O)C1=C(C)N(Cc2ccccc2)C(=NCC(C)C)N[C@H]1c1ccc(Br)cc1 | 3% | . | . | 0% | . | .
O=C(Cn1cc(SCc2ccccc2F)c2ccccc21)N1CCCC1 | 1% | . | . | . | -29 | .
COc1ccc(C(=O)Nc2ccccc2C(=O)O)cc1Cl | 0% | ? | -10% | 14% | -12 | ?
